In the library only some 6% were active in any assay of this set; here they are far more common.
D1 antagonist – antagonists of human D1 dopamine receptor; P21728; HEK293 TREx D1 cells, calcium flux, dopamine EC80; stronger effect = lower value; activity change, negative = inhibition, % at 10 µM; 360,000 tested, 3.2% active; AID 504652; in the data active = activity change below about -30%; also: % is scaled to controls: 0 for no effect and ±100 for the full control effect
Target sequence (P21728 whole entry, looked up): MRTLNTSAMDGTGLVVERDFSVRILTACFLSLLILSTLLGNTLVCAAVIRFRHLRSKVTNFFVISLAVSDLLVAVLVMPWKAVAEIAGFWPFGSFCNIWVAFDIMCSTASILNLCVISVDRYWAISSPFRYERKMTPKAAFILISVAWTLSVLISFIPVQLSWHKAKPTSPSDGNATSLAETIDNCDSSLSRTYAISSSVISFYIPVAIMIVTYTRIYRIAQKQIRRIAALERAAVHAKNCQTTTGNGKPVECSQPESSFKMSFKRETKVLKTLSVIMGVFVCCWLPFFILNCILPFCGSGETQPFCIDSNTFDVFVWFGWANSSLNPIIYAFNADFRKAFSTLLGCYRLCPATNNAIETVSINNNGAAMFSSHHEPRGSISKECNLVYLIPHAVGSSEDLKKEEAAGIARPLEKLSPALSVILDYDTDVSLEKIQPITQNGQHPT
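HEK293 T-REx cells expressing inducible, force-coupled D1 receptor; no-wash Ca dye, 30–90 min RT. Cmpd → 180 s read at 1 Hz → EC80 DA → 180 s read.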
D3 ag – D3 dopamine receptor (human) agonism; D3R DiscoveRx beta-arrestin cells, luminescence, 90 min; max activation, %; 410,000 tested, 0.58% active; AID 652048; in the data active = max activation above about 30%; also: 0% is about no effect
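Agonist-mode cell screen: cells plated at 1500/well and incubated overnight at 37 °C, then exposed to library compounds for 90 min at 37 °C. Detection reagent was added for 30–60 min at room temperature, and luminescence was read.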
D3 antag – D3 dopamine receptor (human) antagonism. P35462. D3R cells, DiscoveRx beta-arrestin luminescence, antagonist mode; stronger effect = lower value. max response, negative = inhibition, %. 360,000 tested, 2.5% active. AID 652054; in the data active = max response below about -50%; inconclusive = no clear call, values can overlap the other calls; also: % is scaled to controls: 0 for no effect and ±100 for the full control effect
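Cells expressing the human receptor were seeded at 1500 cells/well, incubated overnight at 37 degrees C in 5% CO2, then exposed to library compounds with dopamine controls for 90 minutes at 37 degrees C before luminescent detection.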
D1 agonist – activates the human D1 dopamine receptor; P21728; HEK293 T-REx D1 cells, calcium flux, agonist mode; activation, % at 2 µM; 360,000 tested, 1% active; AID 504660; in the data active = activation above about 30%; also: 0% is about no effect
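Inducible HEK293 T-REx D1 cells, force-coupled to calcium signalling, were plated at 4000 cells/well with tetracycline and held overnight at 30 C. After no-wash calcium dye loading, compound-evoked calcium rise over 180 s flagged agonists.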
D1 potentiator – enhances dopamine response at the human D1 receptor | potentiation, % at 10 µM | AID 504651 | HEK293 TREx D1 cells, calcium flux, dopamine EC20 potentiation | 360,000 tested, 0.036% active | P21728; in the data active = potentiation above about 30%; also: 0% is about no effect
* = called active by the depositor.

`COc1ccc(NC(=O)CN2CCCC2)cc1` gave D1 antagonist -2, D3 ag -2, D3 antag 0, D1 agonist 1 and D1 potentiator -21.
CCc1ccc(CNC(=O)c2cnc3sc(N4CCOCC4)nn3c2=O)cc1 was read as D1 antagonist 1, D3 ag 17, D1 agonist 0 and D1 potentiator -7.
Screening CCN1C(=O)[C@H]2[C@@H](c3ccc(C)cc3)N3C(=O)N(c4ccccc4)C(=O)[C@@]3(Cc3ccccc3)[C@H]2C1=O returned D1 antagonist 4, D3 ag -7, D3 antag 2, D1 agonist 3 and D1 potentiator 7.
Screening Cc1cccc(Cn2cnc3c(nnn3Cc3ccccc3F)c2=O)c1 returned D1 antagonist 9, D3 ag 56*, D3 antag 3, D1 agonist 1 and D1 potentiator -6.
For COc1ccc(CCNC(=O)CSc2nc(-c3ccc(F)cc3)cc(C(F)(F)F)n2)cc1OC the results were D1 antagonist -8, D3 ag -13, D1 agonist 3 and D1 potentiator -6.
`CC1=CC(C)(C)n2c(O)c(C3=NC(=S)NC3=O)c3cc(OC(=O)c4cccc5ccccc45)cc1c32` gave D1 antagonist 24, D3 ag -16, D3 antag -58*, D1 agonist 4 and D1 potentiator -3.
`CCC(C)NCC(O)COCc1ccc(Cl)cc1` (configuration not stated) gave D1 antagonist 6, D3 ag -4, D3 antag -18, D1 agonist 36* and D1 potentiator -1.
`N#Cc1c(NC(=O)C2CCCO2)sc2c1CCCCCC2` (configuration not stated) gave D1 antagonist -32*, D3 ag -20, D3 antag -27, D1 agonist 6 and D1 potentiator 3.
`CCc1ccc(C2CC(=O)Nc3c2c(=O)n(C)c2ncnn32)cc1` (configuration not stated) gave D1 antagonist -39*, D3 ag -12, D1 agonist 1 and D1 potentiator -6.
O=C(COc1ccccc1[N+](=O)[O-])N1CCC(c2nc3ccccc3o2)CC1 was read as D1 antagonist -4, D3 ag 2, D1 agonist -2 and D1 potentiator 0.
For COc1ccc(NC(=O)CC2C(=O)N(c3ccc(OC)cc3)C(=O)N2CCC2=CCCCC2)cc1 (configuration not stated) the results were D1 antagonist -31*, D3 ag 3, D1 agonist 1 and D1 potentiator -2.
`Cc1nn(C)c(C(=O)NNC(=O)Nc2cccc(C(F)(F)F)c2)c1Cl` gave D1 antagonist -30*, D3 ag 3, D3 antag 0, D1 agonist 10 and D1 potentiator -6.
For CC(=O)c1ccc(N2CCN(C(=O)CCCCn3c(=O)[nH]c4ccccc4c3=O)CC2)cc1 the results were D1 antagonist -32*, D3 ag 0, D1 agonist 5 and D1 potentiator -5.
Nc1sc2c(c1C(=O)NC1CCS(=O)(=O)C1)CCC2 (configuration not stated) was read as D1 antagonist -5, D3 ag 6, D3 antag -23, D1 agonist 2 and D1 potentiator -2.
CCc1nc(SCC#N)c(C#N)cc1C was read as D1 antagonist -34*, D1 agonist 0 and D1 potentiator -5.
Screening CC(CNC(=O)c1cc2ccccn2n1)c1ccccc1 (configuration not stated) returned D1 antagonist -6, D3 ag -7, D1 agonist 0 and D1 potentiator -5.
`Cc1ccc(OCC(O)CN2CCC(Cc3ccccc3)CC2)c(C)c1` (configuration not stated) gave D1 antagonist -6, D3 ag -8, D3 antag -56*, D1 agonist 20 and D1 potentiator -13.
`S=c1[nH]nc(Nc2ccc(Cl)cc2)s1` gave D1 antagonist 3, D3 ag -3, D3 antag 102, D1 agonist 0 and D1 potentiator 0.
Nc1ccc2nc3c(=O)n(CCc4ccccc4)c(=O)[nH]c3nc2c1 was read as D1 antagonist -10, D3 ag 7, D3 antag 5, D1 agonist 435* and D1 potentiator 2.
`O=C(N/N=C/c1cccs1)c1ccc(NC(=O)c2ccccc2Cl)cc1` gave D1 antagonist -53*, D3 ag -7, D3 antag -21, D1 agonist 3 and D1 potentiator -18.
O=C(Nc1cccnc1)c1cc(-c2ccc3c(c2)OCO3)on1 was read as D1 antagonist 13, D3 ag 3, D3 antag -9, D1 agonist 1 and D1 potentiator 2.
O=C(CSc1nccn1-c1ccc(Cl)cc1)Nc1cccc2ccccc12 was read as D1 antagonist 12, D3 ag 1, D1 agonist 2 and D1 potentiator -1.
